A selection: hits, their analogues and other compounds. The true share with any hit is near 8%.
KB-3-1 cytotox: kills parental KB-3-1 adenocarcinoma cells | KB-3-1 viability, CellTiter-Glo ATP luminescence, 72 h | Potency, µM (doses to about 46.1 µM), hits mostly cytotoxic | 400,000 compounds, 1.4% hits; further: on the % scale 0 is the no-effect control and ±100 the full control effect; nearly all actives have a fitted effect of over 60% in size
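Viability of parental KB-3-1 cells, measured by CellTiter-Glo luminescence, followed a 72 h incubation at 37 °C with pinned compounds in phenol-red-free DMEM containing 10% FBS.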
MCF10A rerep: induces DNA re-replication in MCF 10a normal breast cells. Potency, µM (highest dose often 46.1 µM), for the others: at the top dose activity, positive = re-replication, actives largely listed as activators. MCF 10A DNA re-replication, Hoechst nuclear intensity, 48 h. 350,000 compounds, 2.9% hits. AID 624296; further: % of control where 0% means no effect; nearly all actives have a fitted effect of over 50% in size
KB-V1 MDR tox: kills drug-selected multidrug resistant KB-V1 cells; 400,000 compounds, 3.4% hits; KB-V1 MDR cells viability, CellTiter-Glo, 72 h; Potency, µM (series often up to 46.1 µM), hits mostly cytotoxic; further: on the % scale 0 is the no-effect control and ±100 the full control effect; nearly all actives have a fitted effect of over 60% in size
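Cytotoxicity via CellTiter-Glo luminescence after 72 h compound exposure at 37 degrees C. Cells: drug-selected KB-V1 line, DMEM phenol-red free plus 10% FBS. Compounds tested at multiple concentrations; normalized data fitted to concentration-effect curves.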
SW480 rereplic: inducers of DNA re-replication in SW480 colon cancer cells | SW480 DNA re-replication, Hoechst DNA content imaging, 48 h | Potency, µM (highest dose often 46.1 µM), without a hit: at the top dose re-replication activation, most hits filed as activators | 340,000 compounds, 1.8% hits | AID 624297; further: % of control where 0% means no effect; nearly all actives have a fitted effect of over 55% in size
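First, 250 cells per well were seeded. Next, compound or vehicle (23 nL) was pinned in, plates sat 48 hr at 37 C. Finally Hoechst was added for 40 min before fluorescence scanning.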
HT1080 IDH1KD tx: kills HT-1080 cells with IDH1 knockdown. Potency, µM (highest dose often 46.1 µM), for inactives: at the top dose activity, negative = toxicity, most hits filed as cytotoxic. HT-1080 IDH1 knockdown viability, ATP luminescence, 48 h. 360,000 compounds, 2% hits. AID 686971;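 further: 0% = DMSO wells and -100% = cell-free medium wells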
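% activity derives from luminescence (CellTiter-Glo), normalised to DMSO and no-cell wells. HT-1080-IDH1KD cells, 750/well, had 48 h compound exposure at 37 °C.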
HT1080NT lethal: kills 2HG-producing HT-1080-NT fibrosarcoma cells. HT-1080-NT fibrosarcoma viability, CellTiter-Glo ATP luminescence, 48 h. Potency, µM (doses to about 46.1 µM), inactives show top-dose activity, negative = less viability, usual class: cytotoxic. 360,000 compounds, 1.6% hits. AID 686970;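 further: NT is the 2HG producing partner of a matched IDH1 knockdown line; 0% = DMSO-treated cells and -100% = media-only wells without cells; nearly all actives have a fitted effect of over 55% in size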
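HT-1080-NT; 750 cells/well; 5% FBS RPMI; 48 h compound, 37 degrees C; CellTiter-Glo luminescence; curve fitting and curve-class assignment.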
Active calls of the source: *; i = inactive; ? = inconclusive; nt = not tested or not shown; [ ] = remark or other dose. The call rests on the fitted dose curve; in most records, active means well fitted curve in the direction sought with a large enough effect; inconclusive means small, poorly fitted or top-dose-only effect, or another doubt; inactive means no such curve, though single readings can be large; an effect the other way counts as inactive or inconclusive. Potency means the concentration at half of the fitted maximal effect.

SMILES	KB-3-1 cytotox	MCF10A rerep	KB-V1 MDR tox	SW480 rereplic	HT1080 IDH1KD tx	HT1080NT lethal
CC(C(=O)O)n1c2ccccc2c2cn[nH]c(=O)c21 (stereo unspecified)	i	-2%	i	?	-2%	2%
CCc1cc(=O)oc2c(CN3CCCC3)c(O)c(Cl)cc12	i	?	i	10%	-4%	6%
Cc1ccc(S(=O)(=O)N2CCN(C(=O)c3cccs3)CC2)c(C)c1	i	3%	?	4.1µM*	-2%	-1%
COc1ccc(-n2nc3cc(C)c(N)cc3n2)cc1Cl	i	3.3µM*	i	15µM*	0%	4%
O=C1CCN(CCc2ccccc2)CCN1[C@H](CSc1ccc(Br)cc1)Cc1ccccc1	?	?	i	0%	-9%	-13%
O=C(C(c1ccccc1)c1ccccc1)N1CCN(CCN2C(=O)c3cccc4cccc(c34)C2=O)CC1	i	15µM*	i	-3%	-17%	-22%
COC(=O)Cn1c(=O)c2c(nc3n2CCCN3CCc2ccccc2)n(C)c1=O	i	8%	i	6%	-5%	-12%
Cc1ccsc1C1NC(=O)c2c(sc3c2CCCC3)N1 (stereo unspecified)	i	?	15µM*	-3%	8%	9%
N#C/C(=C/c1ccc(N2CCOCC2)o1)c1nc2ccccc2[nH]1	i	18%	?	0%	?	-25%
O=C(CNCc1ccccc1)Nc1ccccc1-c1ccccc1	i	23µM*	i	-3%	11%	-1%
Cc1ccc(-n2c(-c3ccco3)nc3nc4ccccc4nc32)cc1	i	?	i	1µM*	-18%	1%
Cc1noc(C)c1C(=O)OCC(=O)Nc1cccc(S(=O)(=O)N(C)C)c1	i	4%	i	2%	-3%	-1%
CCn1c(C)nc2cc(S(N)(=O)=O)ccc21	i	13µM*	i	18%	-11%	-13%
O=C(CC(O)(c1ccccc1)C(F)(F)C(F)F)c1cccs1 (stereo unspecified)	i	1%	i	-21%	5%	-4%
CCOc1ccccc1CNC(=O)CN(c1ccc(C)cc1)S(=O)(=O)N(C)C	?	nt	i	nt	nt	nt
COc1cc(C(=O)N2c3ccccc3CC2C)cc(OC)c1OC (stereo unspecified)	?	-1%	18µM*	5%	0%[9.24 µM]	-15%
CCCCN(CC)CCCNC(=O)c1nn(-c2ccc(OC)cc2)c(=O)c2c1c1ccccc1n2C	i	nt	i	nt	nt	nt
O=C(CNCc1ccccc1)Nc1ccc(Cl)cc1	10µM*	18µM*	?	?	8.2µM*	8.2µM*
CC(CC(=O)Nc1ccc(Cl)c([N+](=O)[O-])c1)c1ccccc1 (stereo unspecified)	?	?	i	?	?	?
COc1c(C)cc(C(O)c2ncc(-c3cccc(F)c3)[nH]2)cc1C (stereo unspecified)	i	nt	i	nt	-12%	1%
CCC(CC)C(=O)c1c[nH]c(C(=O)NCc2cccnc2)c1	i	1%	i	-9%	15%	-6%
CC(=O)NNc1nc(-c2ccccc2)c2cc(Cl)ccc2n1	i	nt	i	nt	0%	-5%
NC(=O)c1cccc(Nc2nc(C(N)Cc3ccc(C(F)(F)F)cc3)cs2)n1 (stereo unspecified)	?	nt	i	nt	?	7.3µM*
COc1cc(NC(=O)Cn2nnc(-c3ccccc3N)n2)cc(OC)c1	i	-4%	i	-6%	-28%	-11%
CCc1cc(=O)[nH]c(SCCc2ccccc2)n1	13µM*	?	8.2µM*	3%	3%	12%
SMILES	KB-3-1 cytotox	MCF10A rerep	KB-V1 MDR tox	SW480 rereplic	HT1080 IDH1KD tx	HT1080NT lethal
Cc1nn2c(NCc3ccccn3)cc(C(C)C)nc2c1-c1ccccc1	i	?	?	?	?	-27%
CCOc1ccc(-c2nnn(CC(=O)c3cc(OC)ccc3OC)n2)cc1	15µM*	?	5.2µM*	6%	3%	20%
Cc1ccc(NC(=O)CS(=O)CC(=O)NCCCc2ccccc2)cc1Cl (stereo unspecified)	i	?	i	7.3µM*	?	?
COc1ccc(C(NC(=O)C(C)C)c2c(O)ccc3ccccc23)cc1 (stereo unspecified)	?	18µM*	i	?	?	?
O=C(CSc1nnc(-c2ccco2)n1Cc1ccccc1)c1ccc(F)cc1	i	9%	9.2µM*	3%	16%	-1%
Nc1c(S(=O)(=O)c2ccccc2)c2nc3ccccc3nc2n1CCN1CCOCC1	i	-43%	i	?	7%	-5%
COc1ccc(NC(=O)Cc2c(Cl)cccc2Cl)cn1	i	-3%	i	-4%	8%	-1%
Cc1ccc(NC(=O)C(=O)NCC(c2cccnc2)N2CCN(C)CC2)cc1 (stereo unspecified)	i	nt	?	nt	nt	nt
CCCC1(c2ccccc2)NC(=O)N(CC(=O)NCc2ccc(OC)cc2)C1=O (stereo unspecified)	i	-12%	?	-13%	16%	4%
Cc1ccc(CSc2nc3c(c(SCC(=O)O)n2)CCCC3)cc1	i	11%	i	-4%	4%	0%
Cn1cnc([N+](=O)[O-])c1Sc1nc2ccccc2[nH]1	i	?	i	20%	18µM*	?
CSCCC(NC(=O)c1ccccc1)C(=O)N(C)CC(=O)Nc1ccc(N2CCOCC2)cc1 (stereo unspecified)	i	1%	?	1%	?	9%
CC1CCc2cc(F)ccc2N1C(=O)CSc1nnc(-c2cccs2)n1C (stereo unspecified)	i	9%	7.3µM*	-2%	2%	-1%
CCCc1cc(=O)[nH]c(SCC(=O)N(CC)C2CCS(=O)(=O)C2)n1 (stereo unspecified)	i	-1%	i	-11%	10%	15%
CN(C)CCN(C(=O)c1ccc(S(=O)(=O)N2CCCC2)cc1)c1nc2ccc(Br)cc2s1	i	8%	i	-5%	?	?
COc1cc(-c2c(C#N)c(N)nc3c2c(C)nn3-c2ccc(C)c(C)c2)cc(OC)c1OC	?	?	i	27%	11µM*	?
COc1ccc(NC(=O)CN(C)CC(=O)c2c(C)[nH]c3ccccc23)cc1	i	?	7.3µM*	-4%	-4%	-2%
Cc1ccc(S(=O)(=O)CCc2nc3ccccc3n2CCC#N)cc1	?	18µM*	?	?	?	-25%

Screens: PubChem BioAssay, National Center for Advancing Translational Sciences (NCATS)
